Assay [1] in a line: thallium flux activation in parental CHO cells, counter-screen for KCNQ1 potentiator project (AID 493006;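 active = duplicate-averaged activation above buffer control mean plus 5 SD of those controls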;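 as to activation: fluorescence ratio of max minus min over baseline after K+ and Tl+ depolarization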). As to conditions: parental CHO-K1 cells, FluxOR thallium flux, at 10 µM; hits give high values.
In assay [2] the target is Potassium voltage-gated channel subfamily KQT member 1 (Homo sapiens) (UniProt P51787). Description: KCNQ1 potassium channel potentiators, confirmation, FluxOR thallium flux, CHO cells, duplicates (AID 493007;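 active = potentiation averaged over duplicate wells exceeding buffer-only control mean by more than 3 SD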;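 as to outcome: cells depolarized by a potassium plus thallium sulfate stimulus after compound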;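 as to potentiation: 0% = buffer-only wells and 100% = R-L3 activator control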). As to conditions: KCNQ1 cell line, FluxOR thallium flux fluorescence, at 10 µM; hits give high values, % of reference activator effect, buffer zero.
Potassium voltage-gated channel subfamily KQT member 1 (Homo sapiens), sequence (P51787 whole entry, looked up): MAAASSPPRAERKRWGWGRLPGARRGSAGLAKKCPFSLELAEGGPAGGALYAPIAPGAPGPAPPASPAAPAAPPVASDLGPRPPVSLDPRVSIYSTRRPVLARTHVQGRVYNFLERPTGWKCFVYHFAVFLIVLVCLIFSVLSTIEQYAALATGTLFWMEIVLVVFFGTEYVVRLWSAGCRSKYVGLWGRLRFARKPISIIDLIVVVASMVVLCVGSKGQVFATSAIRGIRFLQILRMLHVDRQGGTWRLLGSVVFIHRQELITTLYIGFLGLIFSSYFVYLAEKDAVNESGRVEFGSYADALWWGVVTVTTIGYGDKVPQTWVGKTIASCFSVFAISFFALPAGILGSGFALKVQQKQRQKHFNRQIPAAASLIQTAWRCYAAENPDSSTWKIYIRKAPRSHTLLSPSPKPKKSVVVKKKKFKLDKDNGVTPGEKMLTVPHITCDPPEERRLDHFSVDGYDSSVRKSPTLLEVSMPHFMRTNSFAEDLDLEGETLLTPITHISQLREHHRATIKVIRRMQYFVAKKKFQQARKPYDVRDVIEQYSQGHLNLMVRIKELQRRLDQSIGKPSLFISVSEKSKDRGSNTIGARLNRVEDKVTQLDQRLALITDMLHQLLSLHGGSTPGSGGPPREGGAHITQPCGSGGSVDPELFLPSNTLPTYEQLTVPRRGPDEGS
Assay [3] deals with Potassium voltage-gated channel subfamily KQT member 2 (Rattus norvegicus) (UniProt O88943). Description: rat KCNQ2 channel potentiation, selectivity assay for KCNQ1 potentiator project, KCNQ2-CHO-K1 cells (AID 493009).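 Also: assay conditions were tuned for KCNQ1 rather than KCNQ2 modulators; signal is max minus min fluorescence divided by baseline after thallium stimulus.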 The note with it: FluxOR thallium flux fluorescence, at 10 µM; hits give high values, scaled: buffer 0, activator control 100.
Potassium voltage-gated channel subfamily KQT member 2 (Rattus norvegicus), sequence (O88943 whole entry, looked up): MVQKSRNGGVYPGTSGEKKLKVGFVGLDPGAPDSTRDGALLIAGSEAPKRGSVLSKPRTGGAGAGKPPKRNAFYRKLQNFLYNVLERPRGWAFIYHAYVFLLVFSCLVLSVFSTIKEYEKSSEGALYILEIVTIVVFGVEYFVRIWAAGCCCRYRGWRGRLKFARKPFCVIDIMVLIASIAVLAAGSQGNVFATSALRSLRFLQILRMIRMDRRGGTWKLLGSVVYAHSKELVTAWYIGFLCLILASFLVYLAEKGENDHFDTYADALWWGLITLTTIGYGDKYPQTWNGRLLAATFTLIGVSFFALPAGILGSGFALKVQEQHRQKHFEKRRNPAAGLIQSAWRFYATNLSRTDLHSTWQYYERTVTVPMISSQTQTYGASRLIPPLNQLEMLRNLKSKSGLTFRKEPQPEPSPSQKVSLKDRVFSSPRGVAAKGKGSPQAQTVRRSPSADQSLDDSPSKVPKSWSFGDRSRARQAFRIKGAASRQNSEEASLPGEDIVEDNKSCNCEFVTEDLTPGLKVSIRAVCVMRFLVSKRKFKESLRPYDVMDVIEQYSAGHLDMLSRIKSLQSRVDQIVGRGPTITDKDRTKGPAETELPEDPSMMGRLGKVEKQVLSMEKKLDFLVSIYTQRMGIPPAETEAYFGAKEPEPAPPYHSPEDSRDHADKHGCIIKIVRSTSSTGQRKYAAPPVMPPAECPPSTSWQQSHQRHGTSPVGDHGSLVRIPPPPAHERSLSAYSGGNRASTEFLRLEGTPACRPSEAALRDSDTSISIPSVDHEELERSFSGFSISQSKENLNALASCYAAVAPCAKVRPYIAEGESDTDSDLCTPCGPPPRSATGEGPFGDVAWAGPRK
In assay [4] the target is Potassium voltage-gated channel subfamily KQT member 1 (Homo sapiens) (UniProt P51787). Briefly: KCNQ1 channel current potentiators, confirmation, orthogonal assay for KCNQ1 potentiator project, IonWorks patch clamp, KCNQ1-CHO cells (AID 493184;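 active = current rise at least 3 SD above the untreated control mean in each of two repeat wells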;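 as to current potentiation: percent change of the same well's current before compound addition so 0% = no change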). As to conditions: automated patch clamp current, at 10 µM; hits give high values.

The structures appear in SMILES notation. A number with no mark means an inactive call. The source made the active and inactive calls.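 The calls were made as follows, unless noted: active = mean duplicate potentiation above the buffer control mean plus 5 SD of buffer wells; inactive = the rest.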

Regarding `O=C(NC(=S)Nc1nc2ccc(F)cc2s1)c1ccco1`, the activation in assay [1] was 282% (active). The potentiation was 132% (active) in assay [2] and 331% (active) in assay [3]. In assay [4], the result was inactive.
Turning to `CCOc1ccc2[nH]c(=O)c(CN(Cc3ccc(C)cc3)C(=O)N3CCCC3)cc2c1`, the result in assay [1], in assay [2], in assay [3] and in assay [4] was inactive.
For the compound `COc1ccc2oc(C(=O)OCC(=O)N3CC(C)OC(C)C3)c(C)c2c1` (configuration not stated), the outcome in assay [1], in assay [2], in assay [3] and in assay [4] was inactive.
Regarding `Nc1nc(NCc2ccco2)nc(NC2CCCCC2)c1[N+](=O)[O-]`, the outcome in assay [1], in assay [2], in assay [3] and in assay [4] was inactive.
Regarding `CCOc1ccc(NC(=S)NC(=O)c2ccco2)cc1`, the outcome in assay [1] and in assay [4] was inactive. Further, the potentiation in assay [2] was 29% (active); in assay [3], 180% (active).
For the compound `CCOC(=O)c1cnc2c(C)c(Cl)ccc2c1N1CCN(CC)CC1`, the outcome in assay [1], in assay [2], in assay [3] and in assay [4] was inactive.
On to `CN(Cc1cn[nH]c1-c1ccc2c(c1)OCO2)C1CCOCC1`, for which the outcome in assay [1], in assay [2], in assay [3] and in assay [4] was inactive.
Take `CCCCCn1c(=O)c(F)cn(Cc2ccc(OC)c([N+](=O)[O-])c2)c1=O`: the result in assay [1], in assay [2], in assay [3] and in assay [4] was inactive.
Regarding `COc1cccc(OC)c1C(=O)Nc1ccc(C(=O)NCc2ccccc2)cc1`, the result in assay [1], in assay [2], in assay [3] and in assay [4] was inactive.
Regarding `COc1ccc(-c2csc(NC(=O)C3CCCCN3S(=O)(=O)c3ccccc3)n2)cc1` (configuration not stated), the outcome in assay [1] and in assay [3] was inactive. Further, in assay [2], the potentiation is 93.5% (active). Further, in assay [4], the current potentiation was 122% (active).
Take `CC1CCN(S(=O)(=O)c2cccc(C(=O)N3CCN(c4ccc(F)cc4)CC3)c2)CC1`: the result in assay [1], in assay [2], in assay [3] and in assay [4] was inactive.
With `COc1ccccc1N1C(=NC(=O)C(C)Oc2ccccc2)SC2CS(=O)(=O)CC21` (configuration not stated), the result in assay [1], in assay [2], in assay [3] and in assay [4] was inactive.
Consider `O=C(NCC1CCCO1)c1ccccc1OCc1ccc(F)cc1` (configuration not stated), for which the outcome in assay [1], in assay [2], in assay [3] and in assay [4] was inactive.
`CC1CC(C)CN(Cc2nc(N)nc(Nc3ccc4ccccc4c3)n2)C1` (configuration not stated): in assay [1], the activation is 170% (active). Moreover, the potentiation is 43.5% (active) in assay [2] and 165% (active) in assay [3]. In addition, the outcome in assay [4] was inactive.
As for `N#Cc1ccccc1NS(=O)(=O)c1cc2c3c(c1)CCC(=O)N3CCC2`, the outcome in assay [1], in assay [2], in assay [3] and in assay [4] was inactive.
Consider `CCOc1cc(CNc2ncnc3nc[nH]c23)ccc1OC`, for which the outcome in assay [1], in assay [2], in assay [3] and in assay [4] was inactive.
With `c1ccc2c(c1)OCC(CNc1ncnc3nc[nH]c13)O2` (configuration not stated), the activation in assay [1] is 227% (active). Further, the values for the potentiation in assay [2] and in assay [3] were 46% (active) and 194% (active), respectively. In addition, the outcome in assay [4] was inactive.
Consider `Cc1ccc(-c2ccnc(=S)[nH]2)cc1`, for which the result in assay [1], in assay [2], in assay [3] and in assay [4] was inactive.
Regarding `Cc1ccc(/C=C/C(=O)c2ccccc(=O)c2O)cc1C`, the activation in assay [1] was 174% (active). In addition, the potentiation was 56.5% (active) in assay [2] and 276% (active) in assay [3]. Also, the outcome in assay [4] was inactive.
In the same order, the values of `CCOC(=O)c1sc2ncnc(NCc3ccco3)c2c1C` are 332% (active), 152% (active), 358% (active) and “inactive”.
Consider `CCn1c(=S)[nH]c2scc(-c3cccs3)c2c1=O`, for which the activation in assay [1] is 548% (active). Further, the potentiation is 246% (active) in assay [2] and 528% (active) in assay [3]. Also, the result in assay [4] was inactive.
For `CCN(CC(=O)Nc1ccc(OC)cc1)C(=O)CSCC(=O)Nc1ccc(C)cc1`, the result in assay [1], in assay [2], in assay [3] and in assay [4] was inactive.
Consider `Cc1ccc(SCC2(O)CCN(S(=O)(=O)c3ccc(Cl)cc3)CC2)cc1`, for which the result in assay [1], in assay [2], in assay [3] and in assay [4] was inactive.
Regarding `COCCNC(=O)CN(C)S(=O)(=O)c1ccc(Br)cc1`, the result in assay [1], in assay [2], in assay [3] and in assay [4] was inactive.
For `CC(C)(C)C1CCc2c(sc(NC(=O)C3CC=CCC3C(=O)O)c2C#N)C1` (configuration not stated), in assay [1], the activation was 178% (active). The potentiation is 53% (active) in assay [2] and 184% (active) in assay [3]. The result in assay [4] was inactive.
`C=CCn1c(=S)[nH]c2sc3c(c2c1=O)CCC3`: the activation in assay [1] is 364% (active). For the same compound, the potentiation in assay [2] is 124% (active); in assay [3], 301% (active). Besides, the outcome in assay [4] was inactive.
`CCc1cc(-c2n[nH]c(C)c2-c2nc3ccccc3s2)c(O)cc1OCC(=O)NN`: the result in assay [1], in assay [2], in assay [3] and in assay [4] was inactive.
Take `Cc1ccc2nc(NC(=O)c3ccc(Br)o3)sc2c1`: the outcome in assay [1], in assay [2], in assay [3] and in assay [4] was inactive.
`CCOC(=O)c1c(NS(=O)(=O)c2cccc(OC)c2)sc2c1CCC2`: the outcome in assay [1], in assay [3] and in assay [4] was inactive. Besides, in assay [2], the potentiation was 59% (active).
`CCc1ccc(CNC(=O)CCn2nc(C)c3c(C)n(-c4ccccc4)nc3c2=O)cc1`: the result in assay [1], in assay [2], in assay [3] and in assay [4] was inactive.
For the compound `O=c1c2cc(NC(=S)NCCCN3CCC(Cc4ccccc4)CC3)ccc2nc2n1CCCCC2`, the outcome in assay [1], in assay [2], in assay [3] and in assay [4] was inactive.
Regarding `c1csc(-c2csc3ncnc(NCCCN4CCOCC4)c23)c1`, the result in assay [1], in assay [2], in assay [3] and in assay [4] was inactive.
As to `Fc1ccc(COc2ccc(Br)cc2CNCc2ccncc2)cc1`, the outcome in assay [1], in assay [2], in assay [3] and in assay [4] was inactive.
For the compound `O=C(Nc1nnc(-c2ccc3c(c2)CCCC3)o1)c1ccc(Cl)cc1Cl`, in assay [1], the activation is 374% (active). The potentiation in assay [2] was 176% (active); in assay [3], 442% (active). In addition, the outcome in assay [4] was inactive.
In the same order, the values of `O=c1[nH]c(C(Cl)(Cl)Cl)nc2ccc3ccccc3c12` are 166% (active), 50% (active), 202% (active) and “inactive”.
Consider `CCN(CC)c1ccc(Nc2cc3n(c(=O)n2)CCc2cc(OC)c(OC)cc2-3)cc1`, for which the result in assay [1], in assay [2], in assay [3] and in assay [4] was inactive.
Consider `Cc1nn(-c2ccccc2)nc1C(=O)NNC(=O)c1cccc2ccccc12`, for which the outcome in assay [1] and in assay [4] was inactive. The values for the potentiation in assay [2] and in assay [3] were 53% (active) and 182% (active), respectively.
Turning to `Cc1ccc(C(=O)NNC(=O)CCCCC(=O)NNC(=O)c2ccc(C)cc2)cc1`, the outcome in assay [1], in assay [2], in assay [3] and in assay [4] was inactive.

The values above are taken from PubChem BioAssay.
